# Experiments:
# Test in all cases: PBM binding z-score (relative to random genomic background probes); higher = stronger binding; sequences stand for … in GC…GCGATTGACAGCGTAGAATGAAGG
# [1] = test system: FXR:RXRa (NR concentration 270 nM, RXRa partner concentration 90 nM)
# Outline: (§1)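 On custom Agilent 4×180K arrays, double-stranded probes with 34-nt variable regions carried direct-repeat seeds, single-nucleotide variants, half-site ablations or random human genomic background. Ligand-free nuclear receptor dimers were applied for 1 h, and binding was read with antibodies against each partner (one per run). Binding z-scores come from regression-normalized fluorescence, with the random background probes as reference.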
# [2] = test system: LXRa:RXRa (NR concentration 270 nM, RXRa partner concentration 90 nM)
# Outline: as §1
# [3] = test system: LXRa homodimer (NR concentration 270 nM)
# Outline: as §1
# [4] = test system: LXRb:RXRa (NR concentration 270 nM, RXRa partner concentration 90 nM)
# Outline: as §1
# [5] = test system: LXRb homodimer (NR concentration 270 nM)
# Outline: as §1
# [6] = test system: PPARa:RXRa (NR concentration 270 nM, RXRa partner concentration 90 nM)
# Outline: as §1
# [7] = test system: PPARg:RXRa (NR concentration 180 nM, RXRa partner concentration 90 nM)
# Outline: as §1
# [8] = test system: PPARg:RXRa 270nM:90nM, anti-RXR (NR concentration 270 nM, RXRa partner concentration 90 nM)
# Outline: as §1
# [9] = test system: PPARg:RXRa 30nM:10nM, anti-RXR (NR concentration 30 nM, RXRa partner concentration 10 nM)
# Outline: as §1
# [10] = test system: PPARg:RXRa 90nM:30nM, anti-RXR (NR concentration 90 nM, RXRa partner concentration 30 nM)
# Outline: as §1
# [11] = test system: PPARg:RXRa DBDmut IVT, anti-RXR (DBD mutation: RXRa K156A/R161A, NR concentration 270 nM, RXRa partner concentration 90 nM)
# Outline: as §1
# [12] = test system: PPARg:RXRa IVT, anti-PPARg (NR concentration 270 nM, RXRa partner concentration 90 nM)
# Outline: as §1
# [13] = test system: PPARg DBDmut:RXRa IVT, anti-PPARg (DBD mutation: PPARg1 K132A/R137A, NR concentration 270 nM, RXRa partner concentration 90 nM)
# Outline: as §1
# [14] = test system: PPARg DBDmut IVT, anti-PPARg (DBD mutation: PPARg1 K132A/R137A, NR concentration 270 nM)
# Outline: as §1
# [15] = test system: PPARg homodimer (NR concentration 180 nM)
# Outline: as §1
# [16] = test system: PXR:RXRa (NR concentration 270 nM, RXRa partner concentration 90 nM)
# Outline: as §1
# [17] = test system: PXR homodimer (NR concentration 270 nM)
# Outline: as §1
# [18] = test system: RARa:RXR (NR concentration 270 nM, RXRa partner concentration 90 nM)
# Outline: as §1
# [19] = test system: RARa homodimer (NR concentration 270 nM)
# Outline: as §1
# [20] = test system: RARb:RXRa (NR concentration 270 nM, RXRa partner concentration 90 nM)
# Outline: as §1
Sequence,PBM binding z-score [1],PBM binding z-score [2],PBM binding z-score [3],PBM binding z-score [4],PBM binding z-score [5],PBM binding z-score [6],PBM binding z-score [7],PBM binding z-score [8],PBM binding z-score [9],PBM binding z-score [10],PBM binding z-score [11],PBM binding z-score [12],PBM binding z-score [13],PBM binding z-score [14],PBM binding z-score [15],PBM binding z-score [16],PBM binding z-score [17],PBM binding z-score [18],PBM binding z-score [19],PBM binding z-score [20]
GCGACTGGGGCCTCAGCAGGTTACCATAACTTAA,-0.561,-0.698,-0.704,-0.145,-1.25,-0.221,-0.306,-0.849,-0.842,-0.966,-0.00241,-0.47,-1.2,-1.98,-0.186,-0.277,-0.863,0.0865,-1.06,0.0626
GCTAGTTGGTCAGTAAAAGGTCACACATCGGTCG,3.3,4.12,4.59,4.13,0.936,4.23,2.71,4.56,2.08,3.74,1.75,2.98,0.0513,0.435,4.49,4.7,1.49,5.23,2.58,4.26
ATGTCTAGGTAAAAGTTCAGTGAATCCCGAGGAT,0.745,1.33,1.16,0.843,0.542,3.76,7.03,6.9,5.57,7.4,1.33,3.13,0.931,0.765,1.17,1.87,1.49,1.77,0.698,2.39
TCTTGTAGATCAACAGGAGGTTAAGAACGATCGA,0.185,0.857,0.191,0.748,-0.245,1.36,0.136,1.3,2.75,1.81,1.71,0.594,0.843,0.593,0.264,0.722,-0.175,0.889,0.0224,0.446
CGAAGTAGGTCATTGACAGGACAGTGAATAGTAA,4.75,3.56,0.791,2.6,0.392,5.05,7.92,6.67,4.6,6.57,8.42,8.66,3.43,2.58,2.08,2.16,0.395,2.66,0.16,3.58
CCTAGCACGCCAGGGTCACTCAAGCATTTCGCTT,1.59,1.52,-0.519,1.79,-1.1,2.81,0.36,0.763,-0.35,-0.137,-0.508,0.0216,-0.715,-1.26,0.342,2.48,-0.243,2.55,-0.31,2.44
CCTTGTTGGTCAGGAGGTCACACACCGGATATGA,3.65,3.45,2.55,3.64,0.947,4.07,3.37,3.8,1.66,2.83,1.61,3.58,0.862,0.471,2.86,4.22,1.27,4.37,1.82,3.85
CCTAACAGGCCAATCTGGGTCACTCAAGGCTTGA,1.06,1.75,0.16,1.19,-0.0196,3.19,2.31,2.35,0.094,1.57,4.43,5.18,0.79,-0.8,1.16,1.3,0.00111,1.43,0.117,1.77
CCGAGTAGGTTATGGGGCATGCAGGCAACGGTGA,0.144,0.219,-0.12,0.502,-0.337,1.93,3.81,4.62,2.08,4.14,2.71,3.37,-0.039,-0.361,0.867,-0.014,-0.179,0.374,0.0539,1.03
TCTATTAGTTGATTAGGGCAAACGAAACAGCGGA,0.336,0.43,0.307,0.724,0.369,0.691,0.317,1.62,3.24,2.29,1.88,1.04,0.889,1.04,0.195,0.343,0.106,0.325,0.996,0.708
CCGAGTAGGTTATGTGGCATTCAGGCAACGGTGA,0.192,0.353,0.0932,0.0215,-0.284,0.798,0.853,1.85,-0.095,0.651,3.28,2.2,-0.431,-0.42,0.696,-0.298,-0.313,-0.131,0.978,0.573
TCTAGTTGGTCAAAGGTCACACCCTCGAAATGCG,5.49,5.27,4.32,5.41,1.92,6.69,11.6,10.1,10.3,12.2,3.68,6.43,1.66,0.719,6.91,6.04,2.22,7.62,4.33,5.02
CCAGACAGGTGTAAGGTAACTCAGTCTGGTACGC,-0.0338,-0.35,-0.126,-0.421,-0.449,0.0692,0.41,0.842,-0.246,0.409,-0.423,-0.31,-0.287,-0.728,0.365,-0.318,-0.0688,-0.0779,-0.14,-0.403
TCGGCTAGGTCAACGATGGTCAGCTAATCTGCTA,3.23,2.31,-0.307,1.72,-0.717,3.14,1.75,2.37,1.62,2.03,3.13,3.06,-0.836,-0.603,1.19,1.58,-0.468,2.04,-0.329,3.97

# Reference: the supplement of paper PMC6555819
